From PubChem BioAssay (Tox21)
Inconclusive results are not listed. Active and inactive are the calls of the source. Unless noted, calls follow the shape of the dose curve; as a rule, active = well fitted curve in the direction sought with a large enough effect in the repeat runs; inconclusive = weak or mixed curves; inactive = no such curve, though single readings can be large; an effect the other way counts as inactive or inconclusive.

Experiments:
[1] = qHTS assay for small molecule agonists of the p53 signaling pathway (AID 651631; calls by dose curve; also: nearly all actives have a fitted effect of over 15% in size)
Outline: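 Readout was fluorescence from the LiveBLAzer FRET substrate, applied for 2 h at room temperature after 16 h compound exposure at 37 °C. Cells were the p53RE-bla HCT-116 line, with beta-lactamase driven by p53 response elements.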

[2] = qHTS assay for small molecule agonists of the p53 signaling pathway - cell viability (AID 651633; calls by dose curve; also: series mostly up to about 83 µM; nearly all actives have a fitted effect of over 30% in size)
Outline: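 Viability counter-read: CellTiter-Glo luminescence (30 min, room temperature) in the same p53RE-bla plates. These plates had been exposed to compounds for 16 h at 37 C.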

[3] = qHTS assay for small molecule disruptors of the mitochondrial membrane potential - cell viability (AID 720634; calls by dose curve;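 also: human HepG2 liver cancer cells; series mostly up to about 83 µM; nearly all actives have a fitted effect of over 20% in size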)
Outline: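 Measuring cytotoxicity alongside mitochondrial potential, the screen quantified ATP by luminescence in HepG2 cells after 1 hr compound incubation and a 30 min room-temperature CellTiter-Glo step.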

[4] = qHTS assay to test for compound auto fluorescence at 590 nm (red) in HepG2 cells (AID 720674)
Outline: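 We screened compounds on adherent HepG2 cells, incubating them for an hour at 37 C in 5% CO2 before reading emission at 590 nm under 540 nm excitation; values reflect equivalence to Rose Bengal sodium fluorescence.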

[5] = qHTS assay to test for compound auto fluorescence at 535 nm (green) in HepG2 cells (AID 720675)
[6] = qHTS assay to test for compound auto fluorescence at 590 nm (red) in HEK293 cells (AID 720679)
Outline: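 Red-channel autofluorescence (Ex/Em 540/590 nm; Rose Bengal sodium reference) was measured after overnight 37C, 5% CO2 exposure of attached HEK293 cells, 2,000 per well in medium with 10% dialyzed FBS.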

[7] = qHTS assay for small molecules that induce genotoxicity in human embryonic kidney cells expressing luciferase-tagged ATAD5 (AID 651632); also: nearly all actives have a fitted effect of over 15% in size
Outline: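 Reporter cells (HEK293T) express luciferase-tagged ATAD5, a protein that accumulates after DNA damage. Treat 16 hr at 37C/5% CO2, add Amplite, wait 30 min at RT, and read luminescence.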

[8] = qHTS assay for small molecules that induce genotoxicity in human embryonic kidney cells expressing luciferase-tagged ATAD5 - cell viability (AID 651634; calls by dose curve; also: nearly all actives have a fitted effect of over 25% in size)
Outline: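 Seeding of 2,000 HEK293T ATAD5-luciferase cells per well preceded pin-tool compound transfer. Plates sat 15.5 hr at 37C under 5% CO2, then fluorescence was read after 30 min with CellTiter-Fluor.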

[9] = qHTS assay to test for compound auto fluorescence at 460 nm (blue) in HEK293 cells (AID 720678)
Outline: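 Blue-channel (Ex/Em 405/460 nm) intensity measured in HEK293 cultures after overnight compound exposure at 37C; signal expressed relative to triamterene. Cells plated 2,000 per well in 10% dialyzed FBS medium and allowed 4-5 hr to attach.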

[10] = qHTS assay for small molecule disruptors of the mitochondrial membrane potential (AID 720635)
Outline: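 Mitochondrial membrane potential tracked with Mito-MPS dye, red aggregates (ex 540/em 590 nm) against green monomers (ex 490/em 535 nm). Compound treatment 1 hr at 37C, dye 30 min in HepG2.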

Measured: Potency

CCCCC(CC)COC(=O)CCCCC(=O)OCC(CC)CCCC (centres undefined)
inactive: [1] | [2] | [3] | [4] | [5] | [6]

OC[C@H]1O[C@@](CO)(O[C@H]2O[C@H](CO)[C@@H](O)[C@H](O)[C@H]2O)[C@@H](O)[C@@H]1O
inactive: [7] | [8] | [4] | [5] | [9] | [6]

Cc1cccnc1
not listed: [1] | [9]
inactive: all other assays above

CC1=CCC2CC1C2(C)C (centres undefined)
not listed: [1] | [3] | [10]
inactive: all other assays above

O=C(O)c1cc(C(=O)O)cc(S(=O)(=O)O)c1
not listed: [1]
inactive: all other assays above

CC(C)c1ccc(S(=O)(=O)O)cc1
not listed: [1] | [9]
inactive: all other assays above
